Assay outcomes (PubChem)
Rows were chosen to be rich in hits. Some 2.4% of all compounds tested hit in one or more screens of this group.
D2 PAM-1 = human D2 receptor positive allosteric modulation; DiscoveRx D2 beta-arrestin cells, luminescence, 90 min; 100% = 57 uM dopamine signal; potentiation, % (test concentration not listed); 360,000 compounds, 0.23% hits; AID 624464; in the data active = potentiation above about 50%; inconclusive = mostly about 30% to 49%
Target sequence (P14416 whole entry, looked up): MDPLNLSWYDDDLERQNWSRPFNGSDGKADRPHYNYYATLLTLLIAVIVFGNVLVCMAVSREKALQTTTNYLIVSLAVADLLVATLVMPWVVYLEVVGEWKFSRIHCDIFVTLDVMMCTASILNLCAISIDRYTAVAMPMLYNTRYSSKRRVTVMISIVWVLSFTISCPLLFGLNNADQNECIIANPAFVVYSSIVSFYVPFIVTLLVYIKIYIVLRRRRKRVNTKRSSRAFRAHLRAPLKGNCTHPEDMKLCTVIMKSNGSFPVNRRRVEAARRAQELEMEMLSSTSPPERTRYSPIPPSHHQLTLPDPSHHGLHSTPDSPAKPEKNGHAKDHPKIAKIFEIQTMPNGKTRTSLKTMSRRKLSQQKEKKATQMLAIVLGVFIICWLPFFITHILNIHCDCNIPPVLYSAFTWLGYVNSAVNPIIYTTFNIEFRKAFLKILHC
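PathHunter D2 cells, attached overnight at 37 deg C, received compound in DMSO plus dopamine at EC20 (50 nM final) for 90 min at 37 deg C. Beta-arrestin recruitment was read as luminescence after 1 h with detection reagent at ambient temperature.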
D2 ag-1 = activates the human D2 dopamine receptor; activation, % at 2 µM; 340,000 compounds, 0.53% hits; HEK293 T-REx D2 cells, calcium flux agonist mode; P14416; AID 485358;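 active = activation over 3 SD above normal in the single-dose calcium agonist read, cut at about 30% in these data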; also: 0% is about no effect
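Agonism is scored from calcium flux in a force-coupled, inducible HEK293 cell line expressing D2, read kinetically for 180 s after compound addition against dopamine controls.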
D2 ag-2 = human D2 receptor agonism in beta-arrestin assay; activation, % (test concentration not listed); 360,000 compounds, 0.084% hits; AID 624465; DiscoveRx PathHunter D2 beta-arrestin, luminescence, 90 min; 100% = 57 uM dopamine signal; P14416; in the data active = activation above about 40%; inconclusive = between about 15% and that limit
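Agonist mode: compounds alone added to overnight-plated D2 PathHunter cells for 90 min at 37 C, with 57 uM final dopamine (EC100) defining full response. Beta-arrestin recruitment detected by chemiluminescent reagent, read after 1 h at ambient temperature.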
D2 PAM-2 = positive allosteric modulators of human D2 dopamine receptor; 340,000 compounds, 0.34% hits; P14416; HEK293 T-REx D2, calcium flux, EC20 dopamine potentiation; potentiation, % at 10 µM; AID 485347;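 active = potentiation over 3 SD above the plate norm, cut at about 30% in these data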; also: 0% is about no effect
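Primary screen. Calcium kinetics in induced HEK293 T-REx D2 cells: compound pre-addition 180 s, EC20 dopamine, 180 s more.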
D2 antagonist = D2 dopamine receptor (human) antagonism. 340,000 compounds, 2% hits. P14416. inhibition, % at 10 µM. HEK293 TREx D2 cells, calcium flux, dopamine EC80; in the data active = inhibition above about 30%; inactive = below that, where a call was filed; also: 0% is about no effect
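Calcium mobilization kinetics were recorded at 1 s intervals in tetracycline-induced HEK293 T-REx D2 cells, first for 180 s after compound addition and then 180 s after EC80 dopamine.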
D3 arrestin ag = confirmation of human D3 dopamine receptor agonists, beta-arrestin; 2,300 compounds, 4% hits; shares compounds with D2 ag-1; Potency, µM (highest dose often 76.9 µM), for inactives: at the top dose activation, hits mostly activators; AID 720506; DiscoveRx D3 beta-arrestin cells, luminescence, 90 min;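 also: potency is read from the fitted curve at half-maximal effect; 100% = dopamine control response; nearly all actives have a fitted effect of over 70% in size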
D2 ag-3 = counter-screen for D3 agonists: human D2 dopamine receptor agonism; shares compounds with D2 ag-1; DiscoveRx PathHunter D2 beta-arrestin, luminescence, 90 min; response scale: percent relative to full dopamine signal; Potency, µM (doses to about 76.9 µM), for the others: at the top dose activation, usual class: activators; 2,300 compounds, 5.9% hits; AID 720507; also: potency is read from the fitted curve at half-maximal effect; % of control where 0% means no effect; nearly all actives have a fitted effect of over 70% in size
* hit, by the source's call; u = inconclusive; x = no result given. Unless noted, calls follow the shape of the dose curve; as a rule, active = well fitted activation curve with a large enough effect; inconclusive = small, poorly fitted or top-dose-only effect; inactive = flat fitted curve, though single readings scatter.

SMILES	D2 PAM-1	D2 ag-1	D2 ag-2	D2 PAM-2	D2 antagonist	D3 arrestin ag	D2 ag-3
COc1ccc([C@H]2CC(=O)C=C(c3cccc(OCc4ccccc4)c3)C2)cc1	-12	-1	-3	-7	9	-11%	-3%
O=C(NNC(=O)c1cccc(C(F)(F)F)c1)c1ccc(-n2cnnn2)cc1	0	x	-1	x	x	x	x
CC(C)(C)OC(=O)N[C@H](C(=O)OC(C)(C)C)c1ccc2ccccc2c1	-1	-1	-5	15	-6	2%	-4%
CCOC(=O)c1c(C)oc2ncnc(N3CCN(c4ccccc4OC)CC3)c12	x	-1	x	-12	x	x	x
CCOC(=O)c1cc(C)n(CC2CCC(C(=O)Nc3ccc(Cl)cc3)CC2)c1C (stereo not drawn)	x	x	x	-5	x	x	x
O=C(CCN1CCN(c2ccccc2)CC1)N/N=C/c1ccc(O)c(O)c1O	7	83*	11	-24	78*	u	32µM*
COc1ccc(NC(=O)CN2CCN(c3ccccc3F)CC2)cc1	-42	0	-1	6	-1	x	x
OC(CN1CCN(c2ccccc2)CC1)c1c[nH]c2ccccc12 (stereo not drawn)	-11	30	-1	-24	54*	6%	8%
O=[N+]([O-])c1nn(-c2ccc3c(c2)OCCO3)n(O)c1=Nc1ccccc1	u	-1	u	9	-4	x	x
CCc1ccc(NC(=O)Cn2nnc(-c3ccccc3N)n2)cc1	x	-2	x	14	x	x	x
FC(F)Sc1ccc(NC(=S)N2CCN(c3ccccn3)CC2)cc1	-6	31*	2	1	-14	u	u
COc1ccccc1N1CCN(C2CCCN(C(=O)c3ccsc3)C2)CC1 (stereo not drawn)	-24	x	-1	x	x	x	x
CCOC(=O)c1ccc(NC(=O)CN2CCN(c3ccccc3)CC2)cc1	19	65*	u	-17	62*	u	u
Cc1ccc(Nc2nnc(-c3ccc(C)c(S(=O)(=O)N4CCOCC4)c3)c3ccccc23)c(C)c1	x	1	x	-19	x	x	x
Cc1cc(OCc2cc(C(=O)N3CCC(Oc4cccnc4)CC3)no2)cc(C)c1Cl	-10	51*	4	-15	-7	19%	u
CCOC(=O)C1=C(CSc2nc(CC)c(C)cc2C#N)OC(N)=C(C#N)C1c1ccc(OC)cc1 (stereo not drawn)	2	3	-2	-1	13	10%	2%
O=S1(=O)C=CC(Sc2nc3ccccc3[nH]2)C1 (stereo not drawn)	-2	-2	-4	-2	-3	x	x
O=C(c1ccc(S(=O)(=O)Nc2ccccc2)cc1)N1CCC1	-20	-1	-2	1	1	x	x
CC1=CC(=O)c2ccccc2C1=O	22	-1	3	5	-23	x	x
Cc1ccc(S(=O)(=O)N(Cc2ccc(F)cc2)Cc2ccco2)cc1	-3	0	3	-17	-18	x	x
CCc1nc2ccc(C(=O)N(C)Cc3ccccc3)cn2c1N(CC)CCN(C)C	-9	x	-3	x	x	x	x
CC(=O)Nc1nonc1-c1nc2ccccc2n1C	-8	-1	-1	8	-3	x	x
CCOC(=O)C1CCN(C(=O)COC(=O)c2ccc([N+](=O)[O-])o2)CC1	1	0	u	-6	7	x	x
O=C1/C(=C/c2ccncc2)SC(=S)N1Nc1ccccc1	-9	1	-4	1	-2	x	x
Cc1ccsc1/C=N/NC(=O)c1ccncc1	-5	1	-2	-1	-2	x	x
SMILES	D2 PAM-1	D2 ag-1	D2 ag-2	D2 PAM-2	D2 antagonist	D3 arrestin ag	D2 ag-3
CCN(CC)C(=O)COC(=O)C1CCN(S(=O)(=O)c2ccc3c(c2)OCCO3)CC1	0	0	6	12	18	2%	-3%
CC(=O)Nc1ccc(-c2ccnc3c2CC(C)(C(=O)Nc2ccc(C(C)C)cc2)O3)cc1 (stereo not drawn)	-4	x	-2	x	x	x	x
Cc1[nH]nc2nc(SCC(=O)NCCC3=CCCCC3)n(-c3ccc(Br)cc3)c(=N)c12	-1	41*	7	-24	-16	9%	0%
COc1cc(C#Cc2c(-c3ccccc3OC)oc3ccccc23)cc(OC)c1	-2	3	-8	4	0	-2%	2%
Cc1ccc(CSc2nc3ccc(NC(=O)C(C)C)cc3s2)cc1	x	x	x	-7	x	x	x
CCN(CC)CCN(C(=O)c1ccc2c(c1)CCCC2)c1nc2ccc(F)cc2s1	-18	-1	2	-16	17	x	x
COc1ccc(-c2noc(CCC(=O)NCCN3CCN(c4ccccc4F)CC3)n2)cc1	-32	41*	-1	-27	65*	-1%	18%
O=C(CN1CCN(c2ccccc2)CC1)N1CCc2ccccc21	-24	1	1	-25	-12	x	x
C/C(=N/NC(=O)c1nnn(-c2nonc2N)c1-c1ccccc1)c1ccncc1	-4	2	2	-10	-2	x	x
C=CCN1C(=O)/C(=C\c2ccc(C)cc2)N=C1SCC(=O)NCCC	-15	0	-1	5	9	x	x
Cc1nnc(N2CCN(C(=O)NC(C)C)CC2)c2nn(-c3ccccc3)c(C)c12	x	x	x	-9	x	x	x
O=C(CN1CCN(c2ccccc2)CC1)Nc1ccc2c(c1)OCCO2	-35	56*	14	-31	45*	15%	u
Cc1ccc(NC(=O)c2ccco2)c(NC(=O)c2ccc(Cl)cc2)c1	-8	-1	1	4	14	x	x
COc1ccccc1NC(=O)N1CCN(c2ccccn2)CC1	4	37*	-4	-10	-30	5%	0%
CCOC(=O)N1CCN(Cc2ccc(OCC(O)CN3CCCCC3)cc2)CC1 (stereo not drawn)	23	63*	u	-12	51*	9%	u
CS(=O)(=O)c1ccccc1C(=O)N1CCN(Cc2ccccc2)CC1	-1	x	4	x	x	-19%	26%
N#CC1(NC(=O)CN2c3cccc4cccc(c34)S2(=O)=O)CCCCC1	7	1	4	6	14	x	x
COc1ccccc1N1CCN(Cc2cccs2)CC1	-26	18	-1	-19	83*	-27%	-3%
